system: T1, ERK1; conditions: concentration: 1 μM, replicates: in singlicate; n = 1
T1 construct: gene MAPK3
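Also: KINOMEscan kinase panel screen.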

Row | SMILES | %Inh [%]
1 | Cn1cc(-c2[nH]c3cc(NC(=O)[C@H](N)C4CCCCC4)cc4c3c2C=NNC4=O)cn1 | 33
2 | O=C(Nc1ccccc1F)NC1CCN(c2ccnc(Nc3ccc(F)cc3)n2)CC1 [GSK1379800] | 3
3 | Cc1ccc(F)c(C(=O)Nc2cccc(-c3nn4ccccc4c3-c3ccnc(Nc4cccc(F)c4)n3)c2)c1F [GSK361061] | 26
4 | O=C(O)C(F)(F)F.O=C(O)C(F)(F)F.O=c1[nH]ccc2nc(N[C@@H]3CCCNC3)nc(Nc3ccc(S(=O)(=O)N4CCOCC4)cc3)c12 [GSK2177277] | 59
5 | CN1CCN(CCCNc2nccc(-c3c(-c4ccc(F)cc4)nn4cc(C(F)(F)F)ccc34)n2)CC1 [GW621581] | 0
6 | CSc1cccc2c(-c3ccncn3)c(-c3ccc(F)cc3)nn12 [GW514786] | 14
7 | O=C(Nc1cccc(-c2nn3ccccc3c2-c2ccnc(Nc3cccc(C(F)(F)F)c3)n2)c1)c1c(F)cccc1F [GSK292658] | 0
8 | COc1ccc(Nc2nccc(N3CCC(NC(=O)Nc4cccc(OC)c4)C3)n2)cc1 (centres unmarked) [GSK1379742] | 0
9 | Cc1cccc(NC(=O)Nc2ccc(Oc3ncnc4ccn(C)c34)cc2)c1 | 0
10 | O=C(NC1CCN(c2ccnc(Nc3ccc(F)cc3)n2)C1)c1cc2ccccc2s1 (centres unmarked) [GSK1379716] | 4
11 | O=c1[nH]cc(-c2ccc(N3CCOCC3)cc2)c2sc(-c3cn[nH]c3)cc12 [GSK2276055] | 0
12 | Nc1ncc(-c2cccnc2)c2scc(-c3ccc4c(c3)CCN4C(=O)Cc3ccccc3)c12 [GSK683281] | 0
13 | O=C(Nc1cccc(Oc2ccc3nc(NC(=O)C4CC4)cn3n2)c1)c1ccccc1C(F)(F)F | 0
14 | Cl.Cl.NCC(NCc1ccc(-c2ccnc3[nH]ccc23)s1)c1ccccc1 (centres unmarked) [GSK1321565] | 0
15 | COc1ccc(CNC(=O)NC2CCN(c3ccnc(Nc4ccc(F)cc4)n3)CC2)cc1 [GSK1379788] | 0
16 | CCn1c(-c2nonc2N)nc2c(C#CC(C)(C)O)nc(OC[C@H](N)c3ccccc3)cc21 [GSK943949] | 0

Row | SMILES | %Inh [%]
17 | CN(c1ccc(NC(=O)Nc2cc(C(F)(F)F)ccc2F)cc1)c1ccnc(Nc2ccc(S(N)(=O)=O)cc2)n1 [GW809893] | 0
18 | O=C(Nc1n[nH]c2nc(-c3ccc(O)cc3)ccc12)C1CC1 [SB-710363] | 0
19 | O=C(Nc1cccc(-c2nn3ccccc3c2-c2ccnc(Nc3cccc(F)c3)n2)c1)c1c(F)ccc(F)c1Cl [GSK357952] | 0
20 | Nc1ncnc2c1nc(-c1ccccc1)n2-c1ccccc1 [SKF-97293] | 12
21 | Cc1cccc(Nc2nc(N[C@H]3CCNC3)ncc2C(N)=O)c1.Cl [GSK2197149] | 1
22 | COc1cccc(C2=C(Nc3ccc(Cl)c(C(=O)O)c3)C(=O)NC2=O)c1 [SB-390769] | 10
23 | COc1cc(Nc2nccc(-c3c(-c4cccc(NC(=O)c5c(F)cccc5F)c4)nn4ccccc34)n2)cc(OC)c1OC [GSK323521] | 25
24 | CC(=O)Nc1nc2cnc(Nc3cc(NC(=O)c4cccc(C5(C#N)CC5)c4Cl)ccc3C)nc2s1 | 0
25 | c1ccc(Oc2ccc(Nc3ccnc4cc(-c5ccc(CNCCN6CCOCC6)o5)ccc34)cc2)nc1 [GW567145] | 0
26 | CNC(=O)c1ccccc1Nc1nc(Nc2ccc(N3CCOCC3)cc2)ncc1Cl.Cl [GSK1576028] | 59
27 | Cl.Cl.NCC(NC(=O)c1cc(-c2ccccc2)c(-c2ccnc3[nH]ccc23)s1)c1ccccc1 (centres unmarked) [GSK1321561] | 6
28 | Fc1ccc(-c2ncn(C3CCNCC3)c2-c2ccnc(Oc3ccc(-c4ccccc4)cc3)n2)cc1 [SB-245391] | 47
29 | Cn1cc(-c2ccc3c(c2)CCN3C(=O)Cc2cccc(F)c2)c2c(N)ncnc21 [GSK2603358] | 0
30 | COc1cc(Nc2nccc(N3CCC(NC(=O)c4cc5ccccc5s4)C3)n2)cc(OC)c1OC (centres unmarked) [GSK1379760] | 12
31 | CC(=O)N1CCN(c2ccc(Nc3nccc(-c4sc(C(C)C)nc4-c4cccc(NS(=O)(=O)c5cccc(Cl)c5)c4)n3)cn2)CC1 [GSK1660437] | 0
32 | COc1cc(Nc2ncc3c(C)nc(-c4cc5ccccc5[nH]4)n3n2)cc(OC)c1OC [GW869516] | 0
